Screens from PubChem.
PAD4 FP inh = human PAD4 inhibitors, primary screen, biochemical, fluorescence polarization, 1536-well format; AID 485272, 2010; 0.41% of 330,000 active; Protein-arginine deiminase type-4 (Homo sapiens), Q9UM07; inhibition, % at 6.36 µM; recombinant PAD4, RCA probe fluorescence polarization;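 active means percent inhibition above a cutoff equal to the mean of all tested compounds plus 3 SD, cut at about 15% in these data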;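 further: 0% = PAD4 with RCA probe and DMSO and 100% = probe without PAD4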
LYPLA1 inh = LYPLA1 inhibitors, primary screen, counter-screen for PME1 inhibitor project, biochemical, fluorescence polarization, FP-Rh probe ABPP; recombinant LYPLA1; inhibition, % at 5.9 µM; 0.16% of 320,000 active; AID 2174, 2009;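 active means inhibition above the mean of all tested compounds plus 3 SD, set per campaign, cut at about 14% in these data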;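 further: inhibitors block serine hydrolase probe labeling of LYPLA1 so polarization falls; 0% = enzyme with DMSO and 100% = wells lacking LYPLA1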
Target sequence (O75608 whole entry, looked up): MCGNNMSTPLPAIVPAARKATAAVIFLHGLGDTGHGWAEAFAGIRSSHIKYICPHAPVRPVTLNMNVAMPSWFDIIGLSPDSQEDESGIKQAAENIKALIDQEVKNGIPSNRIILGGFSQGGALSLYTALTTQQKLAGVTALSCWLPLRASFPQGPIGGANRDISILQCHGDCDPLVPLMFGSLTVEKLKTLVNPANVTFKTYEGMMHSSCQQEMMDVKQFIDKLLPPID
PME-1 inh = PME-1 inhibitors via competitive probe labeling, primary screen, biochemical, fluorescence polarization, FP-Rh probe, HTS; 0.53% of 320,000 active; recombinant PME-1; inhibition, % at 5.9 µM; AID 2130, 2009;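 active means inhibition above the campaign mean of all compounds plus 3 SD, cut at about 26% in these data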;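 further: competitive labeling of PME-1 active site by serine hydrolase directed probe; 0% = PME-1 with DMSO and 100% = wells lacking PME-1 enzyme; inhibitors block probe labeling so polarization falls and inhibition rises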
GSTO1 inh = inhibitors of recombinant GSTO1, primary screen, counter-screen for RBBP9 inhibitor project, biochemical, fluorescence polarization; AID 1974, 2009; inhibition, % at 5.96 µM; Glutathione S-transferase omega-1 (Homo sapiens), P78417; 1.1% of 300,000 active; activity-based probe fluorescence polarization;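 active means inhibition above the campaign mean inhibition plus 3 SD, cut at about 35% in these data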;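 further: 0% = GSTO1-1 with DMSO and 100% = wells lacking GSTO1-1 enzyme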
Target sequence (P78417 whole entry, looked up): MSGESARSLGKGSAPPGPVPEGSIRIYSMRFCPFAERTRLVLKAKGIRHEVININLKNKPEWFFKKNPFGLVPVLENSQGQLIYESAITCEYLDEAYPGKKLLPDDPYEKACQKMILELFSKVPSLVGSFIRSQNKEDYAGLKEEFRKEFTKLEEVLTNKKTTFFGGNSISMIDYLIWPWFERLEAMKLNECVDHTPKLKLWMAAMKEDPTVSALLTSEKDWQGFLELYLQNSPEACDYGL
Fam108B inh = mouse Fam108B serine hydrolase inhibitors, primary screen, counter-screen for RBBP9 inhibitor project, biochemical, fluorescence polarization; recombinant Fam108B, FP-Rh probe fluorescence polarization; inhibition, % at 9.51 µM; 0.33% of 300,000 active;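 active means inhibition above the screen mean inhibition plus 3 SD, computed separately per campaign, cut at about 18% in these data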;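 further: inhibitors lower polarization as less probe binds the enzyme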
LYPLA2 counter = LYPLA2 inhibitors, primary screen, counter-screen for PME1 inhibitor project, biochemical, fluorescence polarization, FP-Rh probe ABPP. Acyl-protein thioesterase 2 (Homo sapiens), O95372. recombinant LYPLA2. inhibition, % at 5.9 µM. 0.38% of 320,000 active. AID 2177, 2009;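 active means inhibition above the screen-wide mean plus 3 SD, limit set per campaign, cut at about 26% in these data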;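 further: 0% = LYPLA2 with DMSO and 100% = wells lacking LYPLA2 enzyme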
GSTO1 inh conf = GSTO1 inhibitor hit confirmation, counter-screen for RBBP9 inhibitor project, biochemical, fluorescence polarization, triplicate; shares compounds with GSTO1 inh; recombinant GSTO1, probe fluorescence polarization; inhibition, % at 5.96 µM; 54% of 2,400 active; AID 2176, 2009;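 active means inhibition above the primary screen's cutoff, its mean inhibition plus 3 SD, cut at about 35% in these data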;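 further: loss of polarization as inhibitors block binding of rhodamine sulfonate ester activity probe; 0% = GSTO1 with DMSO and 100% = wells lacking GSTO1 enzyme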
GSTO1 recomb ABPP = inhibitors of purified human GSTO1, late-stage follow-up, biochemical, gel ABPP, SE-Rh probe, percent inhibition. shares compounds with GSTO1 inh. recombinant GSTO1, gel ABPP SE-Rh probe fluorescence. inhibition, % at 1 µM. 30% of 130 active;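 active means inhibition of the enzyme GSTO1 above about 75%, limit read from the data; inactive means inhibition below that limit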
Numbers without * were called inactive; x = not tested or not shown. Compounds with a hit are over-represented: about 1.8% of the library has one in this group of screens.

SMILES	PAD4 FP inh	LYPLA1 inh	PME-1 inh	GSTO1 inh	Fam108B inh	LYPLA2 counter	GSTO1 inh conf	others
Cc1ccc2c(c1)c1c3n2CCN(C(=O)CCl)C3CCC1 (configuration not stated)	-1.5	0.4	1.7	93.2*	1.2	4.9	93.1*	GSTO1 recomb ABPP=85.0*
O=C1S/C(=C\C=C\c2ccco2)C(=O)N1c1ccc(O)cc1	-8.8	-8.5	-2.6	24.5	5.2	-3.3	x
CCNC(=O)NC(=O)COC(=O)c1cccc(S(=O)(=O)N2CC3(C)CC2CC(C)(C)C3)c1 (configuration not stated)	-1.6	0.6	-8.3	-6.7	-4.8	-7.0	x
O=c1[nH]c(CCl)nc2cc(-c3ccc(F)cc3)sc12	-0.7	-2.8	-2.0	97.0*	-13.8	-3.9	94.1*	GSTO1 recomb ABPP=82.0*
COc1ccc(/C=N/NC(=O)c2ccn[nH]2)cc1CSc1ccccn1	0.4	0.5	-4.2	46.7*	5.3	14.5	-5.1
COc1cc(/C=N/NC(=O)CSc2cc(C)c(Br)cc2C)ccc1O	4.0	-4.8	21.0	6.2	7.8	-0.1	x
Cn1c(NC(=O)c2ccc(Cl)cc2)c(-c2ccccn2)c(=O)c2ccccc21	5.4	2.2	0.0	44.0*	-0.3	1.5	5.4
COc1ccc(C2=CC3=C(Br)C(=O)C(C)(OC(=O)C4CCCC4)C(=O)C3=CO2)cc1 (configuration not stated)	-9.7	-5.1	5.5	38.7*	7.2	0.2	24.9
CC(=O)c1coc2c1cc(O)c1ccccc12	-14.7	-3.9	0.1	13.7	1.9	-2.3	x
COCCNC(=O)NC1(C(F)(F)F)Oc2ccc(Cl)cc2O1 (configuration not stated)	2.0	2.9	2.2	37.6*	1.8	-8.5	4.8
CC(C)c1cc2c(c(O)c1O)[C@@]13CCCC(C)(C)C1CC2OC3=O (some centres not stated)	4.3	-5.1	-3.6	40.6*	-2.2	2.3	8.1
O=C1C(NS(=O)(=O)c2ccc(Br)cc2)=C(N2CCCCC2)C(=O)c2ccccc21	-14.7	-1.5	10.8	42.0*	0.2	6.5	11.8
O=C1/C(=C\c2ccc(O)c(O)c2)N=C2CCCCCN12	1.6	-1.9	-6.0	44.4*	-2.6	1.3	5.9
Oc1ccc(Nc2nc(-c3ccc4ccccc4c3)cs2)cc1	1.5	-5.8	15.5	4.7	10.0	-2.5	x
COC(=O)c1ccc(CC(=O)c2c(C)cc(O)cc2O)o1	-12.5	-7.0	1.3	43.2*	1.3	-8.9	11.7
C=CCn1c(O)c(N=NC(=S)Nc2ccccc2C)c2cc(S(=O)(=O)N3CCOCC3)ccc21	0.0	-0.6	6.1	42.1*	1.7	-1.3	7.1
Clc1ccc2nc(CSCc3ccccc3)cn2c1	-1.6	-1.4	1.2	1.3	-2.6	-5.6	x
COC(=O)CCC(=O)OC1(C)C(=O)C2=CN(C3CCCC3)C(c3ccc(OC)cc3)=CC2=C(Br)C1=O (configuration not stated)	-22.8	1.5	-0.4	50.3*	7.5	-5.0	30.0
CC(=O)c1ccc(N2Cc3ccccc3/C2=N\C(=O)Nc2ccccc2)cc1	-0.6	-3.3	0.6	-3.1	-0.2	0.8	x
O=C(CCl)N1CCN(S(=O)(=O)c2ccc3ccccc3c2)CC1	0.3	4.0	4.3	86.9*	-1.1	15.8	94.0*	GSTO1 recomb ABPP=88.0*
COc1ccc(OC)c(NC(=O)NC2(C(F)(F)F)Oc3ccccc3O2)c1	-2.9	-5.4	4.4	56.5*	1.0	-0.2	6.7
CC(C)(C)c1ccc(C(=O)NCC(=O)N/N=C/c2cccnc2)cc1	-3.5	-2.5	2.0	-2.6	1.5	0.2	x
O=C1CCC(C(=O)N2CCCCCC2)CN1CCc1ccc(Cl)cc1 (configuration not stated)	2.5	-6.1	1.6	-2.5	1.8	-11.8	x
COc1ccccc1N1CCN(C(=O)c2cccc(C(=O)N3CCN(c4ccccc4OC)CC3)c2)CC1	-7.7	-2.5	-3.6	4.6	-0.9	-1.1	x
COc1ccc2nc(-c3ccccc3)cc(OC)c2c1	-5.0	1.0	-2.7	-4.8	-4.3	-5.0	x
SMILES	PAD4 FP inh	LYPLA1 inh	PME-1 inh	GSTO1 inh	Fam108B inh	LYPLA2 counter	GSTO1 inh conf	others
CCCc1cc(NC(=O)COC(=O)c2ccc(O)cc2O)n(-c2ccccc2)n1	2.7	x	x	x	x	x	x
CCOc1cc(C2C3=C(CCCC3=O)N(CCC(=O)O)C3=C2C(=O)CCC3)ccc1OS(=O)(=O)c1ccc(C)cc1	1.4	2.0	2.4	77.7*	0.1	-1.3	69.8*
O=[N+]([O-])c1ccc(N(CC2CO2)S(=O)(=O)c2ccccc2)cc1 (configuration not stated)	3.0	-1.8	2.6	85.2*	1.1	3.5	91.6*	GSTO1 recomb ABPP=53.0
O=c1oc(-c2ccc(O)c(O)c2)cc2cccc(O)c12	-2.6	x	x	x	x	x	x
CCC(C)Nc1nc(N)c([N+](=O)[O-])c(Nc2ccccc2OC)n1 (configuration not stated)	-2.4	-5.6	10.8	-10.5	-3.6	-10.6	x
O=S(=O)(c1ccccc1)N(CC1CO1)c1ccccc1 (configuration not stated)	0.0	7.8	-6.2	70.8*	3.2	10.4	82.8*	GSTO1 recomb ABPP=63.0
COc1ccc2nc3cccc(OC)c3nc2c1	-0.7	0.2	-2.7	56.5*	8.0	4.5	87.4*
CCOC(=O)c1c(C)[nH]c(C)c1C(=O)COC(=O)c1c(OC)cccc1OC	-1.8	-5.0	-1.9	2.7	2.0	-0.1	x
CC(/C=C1\SC(=S)N(NS(=O)(=O)c2ccc(C)cc2)C1=O)=C\c1ccccc1	-6.7	2.1	-13.5	47.6*	0.0	-4.1	36.0*
COc1ccccc1C1/C(=C(\O)c2ccc3c(c2)OCCO3)C(=O)C(=O)N1CCCn1ccnc1 (configuration not stated)	-13.2	2.7	1.6	14.8	6.2	9.1	x
C=C(C)CNC(=S)N=Nc1c(O)[nH]c2ccc([N+](=O)[O-])cc12	-4.8	-1.4	1.7	41.7*	2.7	-1.8	36.6*
COCc1cc(C)nc(OC)c1C(N)=O	2.3	1.5	-0.1	6.6	1.3	4.0	x
